Hits are enriched below; roughly 19% of the tested compounds scored in any of these assays.
TDP1 cell noCPT = qHTS for Inhibitors of human tyrosyl-DNA phosphodiesterase 1 (TDP1): qHTS in cells in absence of CPT. DT40 Tdp1-/- hTDP1 cells, no CPT, ATP luminescence, 48 h. Potency, µM (series often up to 46.2 µM), most hits filed as inhibitors. 420,000 compounds, 15% hits. AID 686978, 2013; further: nearly all actives have a fitted effect of over 55% in size
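No-CPT arm: Tdp1-/-;hTDP1 DT40 cells (400/well) plus compounds, incubated ≥48 hr at 37 °C. Readout CellTiter-Glo luminescence.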
HT1080 IDH1KD tx = qHTS for induction of synthetic lethality in tumor cells producing 2HG: qHTS for the HT-1080-IDH1KD cell line; HT-1080 IDH1 knockdown viability, ATP luminescence, 48 h; Potency, µM (highest dose often 46.1 µM), actives largely listed as cytotoxic; 360,000 compounds, 2% hits; AID 686971, 2013
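Cytotoxicity counter-line: IDH1KD HT-1080, 48 h, CellTiter-Glo. Curves classed by r2, magnitude and activity.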
HT1080-NT tox = qHTS for induction of synthetic lethality in tumor cells producing 2HG: qHTS for the HT-1080-NT fibrosarcoma cell line; HT-1080-NT fibrosarcoma viability, CellTiter-Glo ATP luminescence, 48 h; Potency, µM (top dose mostly 46.1 µM), most hits filed as cytotoxic; 360,000 compounds, 1.6% hits;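 further: NT is the 2HG producing partner of a matched IDH1 knockdown line; nearly all actives have a fitted effect of over 55% in size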
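Compounds were tested in concentration-response format on HT-1080-NT cells for 48 hours at 37 degrees C. Cell viability came from CellTiter-Glo luminescence; curves were classified by r2, response magnitude and activity.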
TDP1 cell CPT = qHTS for Inhibitors of human tyrosyl-DNA phosphodiesterase 1 (TDP1): qHTS in cells in presence of CPT; chicken DT40 Tdp1-/-;hTDP1 cells + 20 nM CPT, ATP luminescence, 48 h; Potency, µM (top dose mostly 46.2 µM), hits mostly inhibitors; 420,000 compounds, 12% hits; further: nearly all actives have a fitted effect of over 55% in size
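Chicken DT40 Tdp1-/- cells stably complemented with human TDP1 were seeded at 400 cells/well in medium containing 20 nM camptothecin, exposed to pin-transferred compounds, and grown at 37 °C for at least 48 hr. Viability was read as ATP luminescence.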
KB-V1 cytotox = qHTS assay for MDR1-selective chemotherapeutics: Primary screen using the drug-selected MDR subline cells KB-V1; Potency, µM (highest dose often 46.1 µM), usual class: cytotoxic; KB-V1 MDR cells viability, CellTiter-Glo, 72 h; AID 1347076, 2019; 400,000 compounds, 3.4% hits; further: nearly all actives have a fitted effect of over 60% in size
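Compound-treated KB-V1 multidrug-resistant cells, 72 h, 37 degrees C; viability by CellTiter-Glo. Fitted qHTS curves give the values.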
KB-3-1 cytotox = qHTS assay for MDR1-selective chemotherapeutics: Primary screen using the parental adenocarcinoma cell KB-3-1; KB-3-1 viability, CellTiter-Glo ATP luminescence, 72 h; Potency, µM (doses to about 46.1 µM), usual class: cytotoxic; 400,000 compounds, 1.4% hits; AID 1347075, 2019; further: nearly all actives have a fitted effect of over 60% in size
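Cytotoxicity measured as CellTiter-Glo luminescence after 72 h at 37 C. Compound titrations were pinned onto drug-naive KB-3-1 parental adenocarcinoma cells grown in DMEM with 10% FBS, and normalized data fitted to concentration-response curves.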
Numbers stand for hits; 0 = inactive; ? = inconclusive; - = no result shown; [ ] = remark or other dose. The call rests on the fitted dose curve; in most records, active means well fitted curve in the direction sought with a large enough effect; inconclusive means small, poorly fitted or top-dose-only effect, or another doubt; inactive means no such curve, though single readings can be large; an effect the other way counts as inactive or inconclusive.

SMILES	TDP1 cell noCPT	HT1080 IDH1KD tx	HT1080-NT tox	TDP1 cell CPT	KB-V1 cytotox	KB-3-1 cytotox
Cc1nc2ccccn2c1C(=O)NNS(=O)(=O)c1ccc(C(C)(C)C)cc1	6.5µM	0	0	8.2µM	0	0
O=C(NCCN1CCOCC1)c1ccc2c(c1)N(Cc1ccccc1F)C(=O)c1ccccc1S2	0	0	0	21µM	0	0
COc1cccc(CC(NC(C)=O)C(=O)NC2CCN(S(=O)(=O)c3ccc(F)cc3)CC2)c1OC (stereo not drawn)	0	0	0	0	?	0
CC(C)Oc1ccc(-c2nc3c(C#N)c[nH]n3c2NC2CCCCC2)cc1	23µM	-	-	?	?	0
CN1CCN(C(=O)c2ccc3c(c2)N(Cc2ccccc2F)C(=O)c2ccccc2S3=O)CC1 (stereo not drawn)	0	0	0	?	0	0
O=C(CCC(=O)N1CCN(S(=O)(=O)c2ccc([N+](=O)[O-])cc2)CC1)N1CCOCC1	0	0	0	0	0	0
CC(=O)Nc1cc(-c2ccc(S(C)(=O)=O)cc2)cn2c(-c3ccc(F)c(Cl)c3)cnc12	16µM	0	0	18µM	0	0
CCOC(=O)/C(=N\Nc1cccc(C(F)(F)F)c1)N1CCOCC1	0	0	0	0	0	0
Cc1ccc(-c2cc3nc(C)cc(N4CCN(C(=O)c5ccoc5)CC4)n3n2)cc1	18.4µM	0	0	?	0	0
CN(C)c1ccc(NC(=O)Cn2nnc3sc4c(c3c2=O)CCC(C(C)(C)C)C4)cc1 (stereo not drawn)	?	-	-	?	0	0
COc1ccccc1NC(=O)c1cc2c(C)nn(-c3ccccc3)c2s1	23.1µM	-	-	?	0	0
CCOC(=O)CSc1nc2ccc(NC(=O)CSc3nnnn3Cc3ccccc3)cc2s1	0	0	0	0	0	?
COc1cc(C(=O)NC(=S)Nc2ccc([N+](=O)[O-])cc2C)cc(OC)c1OC	?	0	0	0	2.06µM	0
CCNC(=S)Nc1cccc(F)c1C	0	0	0	0	0	0
CCn1ncc(C2=NOC(C(=O)Nc3cc(OC)c(Cl)cc3OC)C2)c1C (stereo not drawn)	?	0	0	?	0	0
CSc1ccccc1OCc1cc(C(=O)N2CCCC2c2nonc2C)no1 (stereo not drawn)	20.6µM	0	0	23.1µM	0	0
Cc1ccc(Cc2c(-c3cccc(Cl)c3)nc3ccc(C)cn23)cc1	16µM	?	?	?	0	0
Cc1ccc(S(=O)(=O)Nc2ccccc2CNc2cccc(C)n2)cc1	16µM	0	0	?	5.8µM	0
O=C(CNS(=O)(=O)c1ccc(Br)cc1)N1CCN(c2ccc(F)cc2)CC1	18µM	0	0	?	?	?
CC1CCN(S(=O)(=O)c2ccc3c(c2)C(Cl)(Cl)C(=O)N3)CC1	16µM	0	0	10µM	0	0
CCc1nn2c(=O)cc(COC(=O)CNC(=O)c3ccccc3)nc2s1	0	-	-	0	0	0
Cc1cccc(OCC(=O)NCC(C)(C)N2CCOCC2)c1	0	0	0	0	0	0
COc1ccc(-n2cc(C#N)c(=O)n(Cc3ccc(F)cc3)c2=O)cc1	15µM	?	?	21µM	?	0
CC(=O)C1=CCC(c2ccccc2F)N(S(=O)(=O)c2ccc(C)cc2)C1 (stereo not drawn)	?	?	?	?	0	0
CCCCc1ccc(NC(=O)CSc2nc3ccccc3nc2N2CCOCC2)cc1	26µM	-	-	?	0	0
SMILES	TDP1 cell noCPT	HT1080 IDH1KD tx	HT1080-NT tox	TDP1 cell CPT	KB-V1 cytotox	KB-3-1 cytotox
CC1=CC(C)(C)N(C(=O)CN2C(=O)CCC2=O)c2ccccc21	0	0	0	0	?	0
O=C1COc2ccc(S(=O)(=O)CCC(=O)NC3CCCCC3)cc2N1	0	0	0	0	0	0
CCOC(=O)c1c(C)[nH]c(N=Nc2ccc(C)cc2)c1C	0	0	0	?	?	0
CCCSc1nc2c(c(=O)[nH]1)C(c1ccc(F)cc1F)CC(=O)N2 (stereo not drawn)	?	-	-	?	0	0
CCOc1c(Br)cc(CNc2ccc(N3CCN(C(C)=O)CC3)cc2)cc1OC	?	0	0	16µM	0	0
O=P(Nc1ccccc1)(Nc1ccccc1)c1ccccc1	0	0	0	0	-	-
CC1(C)CC(=O)C2=C(C1)OC(N)=C(C#N)C2c1ccccc1[N+](=O)[O-] (stereo not drawn)	?	0	0	20.6µM	0	0
CCOc1ccc(CCNC(=O)c2sc3nc4n(c(=O)c3c2C)CCCC4)cc1OCC	?	-	-	?	0	0
CC(C)C(=O)Nc1ccc(NC(=O)c2ccc([N+](=O)[O-])cc2Cl)cc1	18µM	0	0	?	?	0
CCc1cc[n+](/C(C(=S)Nc2cccc(C)c2)=C(/[O-])c2ccc(C)c([N+](=O)[O-])c2)cc1	11.6µM	0	0	16.4µM	0	0
COc1ccc(CCNC(=O)C2CCN(Cc3nc(-c4ccc(OC)c(OC)c4)oc3C)CC2)cc1OC	?	-	-	0	0	0
CCN(CC)CCSc1nc(O)c(-c2ccccc2)c(=O)[nH]1	0	0	0	0	0	0
CCSC1=C(C#N)C(c2ccccc2OC)CC(=O)N1 (stereo not drawn)	0	0	0	?	0	0
CCOC(=O)C1(C)NC(c2ccccc2F)C2C(=O)N(c3cccc(C(C)=O)c3)C(=O)C21 (stereo not drawn)	18µM	0	?	23µM	0	0
O=C1OC(c2cccs2)=N/C1=C\c1ccc(-c2cccc(Cl)c2)o1	?	0	0	21µM	0	0
COc1ccccc1NC(=O)c1nc[nH]c1C(=O)Nc1ccccc1OC	?	0	0	0	0	0
COc1ccc(-c2ccc(C(=O)N3CCOCC3)c3occc23)c(C)c1	18µM	?	0	15µM	0	0
Cc1csc2nc(COc3ccc(NC(=O)C(C)C)cc3)cc(=O)n12	0	-	-	0	0	0
O=C(Cc1cccc2ccccc12)N/N=C/c1ccc(Sc2nc3ccccc3s2)o1	?	0	0	16.4µM	?	?
COc1ccc(-c2cn3nc(SCC(=O)Nc4ccccc4F)ccc3n2)cc1	?	-	-	?	0	0
Cc1ccc2ccc(C(Nc3cccc(C(F)(F)F)c3)c3cccnc3)c(O)c2n1 (stereo not drawn)	?	0	0	?	0	0
Cn1ncc2c(N3CCN(c4ccccc4Cl)CC3)ncnc21	21µM	-	-	?	-	-
Fc1cccc(CNc2ncnc3cc(Cl)ccc23)c1F	10µM	0	0	16µM	0	?
Cc1ccc(Cn2c(SCc3ccc(C(=O)O)cc3)nc3cccnc32)cc1	0	-	-	0	0	0
CC1CN(CCCCOc2ccc(Cl)c3ccccc23)CC(C)O1 (stereo not drawn)	10µM	?	21µM	?	0	0

Screening data from PubChem BioAssay.
